Results as given in PubChem BioAssay (NCI).
About 83,000 compounds went through this panel and 20% of them were active in at least one assay; those are over-represented in the sample as a whole.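 A percent growth of 40 corresponds to 60% growth inhibition; 0 means no net growth; -100 means all cells died. Active threshold: below 10.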 Unmarked numbers belong to inactive results. Activity calls are given as the source filed them.

Experiments:
Experiment in all cases: NCI-60 one-dose screen, 48 h (100 = growth as untreated, 0 = no growth, -100 = all killed)
Settings in all cases: 10 µM unless noted
SR leukemia = test system: SR leukemia
RPMI-8226 leukemia = test system: RPMI-8226 leukemia
OVCAR-8 ovarian = test system: OVCAR-8 ovarian
OVCAR-5 ovarian = test system: OVCAR-5 ovarian
OVCAR-4 ovarian = test system: OVCAR-4 ovarian
SK-OV-3 ovarian = test system: SK-OV-3 ovarian
IGROV1 ovarian = test system: IGROV1 ovarian
HS 578T breast = test system: HS 578T breast
NCI/ADR-RES ovarian = test system: NCI/ADR-RES ovarian
T-47D breast = test system: T-47D breast
MDA-MB-435 melanoma = test system: MDA-MB-435 melanoma
SW-620 colon = test system: SW-620 colon
MCF7 breast = test system: MCF7 breast
HCT-116 colon = test system: HCT-116 colon
HCC-2998 colon = test system: HCC-2998 colon
KM12 colon = test system: KM12 colon
MDA-MB-468 breast = test system: MDA-MB-468 breast
BT-549 breast = test system: BT-549 breast

Structure (SMILES)	growth (SR leukemia)	growth (RPMI-8226 leukemia)	growth (OVCAR-8 ovarian)	growth (OVCAR-5 ovarian)	growth (OVCAR-4 ovarian)	growth (SK-OV-3 ovarian)	growth (IGROV1 ovarian)	growth (HS 578T breast)	growth (NCI/ADR-RES ovarian)	growth (T-47D breast)	growth (MDA-MB-435 melanoma)	growth (SW-620 colon)	growth (MCF7 breast)	growth (HCT-116 colon)	growth (HCC-2998 colon)	growth (KM12 colon)	growth (MDA-MB-468 breast)	growth (BT-549 breast)
CC(C)(C)C(=O)C1CC(C#N)=C2C=Cc3c(ccc4ccccc34)N21 (stereo not drawn)	94.3%	75%	71.2%	121%	79.3%	75%	92.9%	30.6%	81.9%	72.8%	97.9%	102%	63%	93.1%	99.7%	97%	96.2%	
CCOC(=O)/C(F)=C/C1CC1CCc1ccc(OCC)cc1 (stereo not drawn)	78.6%	99.3%	101%	108%	94.8%	75.3%	92.5%	94.5%	101%		99%	92%	85.7%	93.7%	90.5%	83.9%	71.6%	106%
CN(C(=O)CN1C(=O)/C(=C/c2ccco2)SC1=S)C1CCS(=O)(=O)C1 (stereo not drawn)	84.8%	98%	96%	111%	106%	91.3%	116%	111%	96.4%	75.7%	97%	99.9%	91.1%	96.7%	104%	107%	72%	91.3%
CN1CCN(C(=O)CCN(C(=O)Oc2cc3c(c4ccccc24)[C@H](CCl)CN3C(=O)c2cc3cc(OCCCN4CCC4)ccc3[nH]2)[C@H]2CCSSC2)CC1	-17.2% (active)	-39.8% (active)	-64.4% (active)	-88.8% (active)	-30.2% (active)	-12.4% (active)	-51.5% (active)	-9.25% (active)	-46.7% (active)	-40.9% (active)	-37.1% (active)	-54.2% (active)	-67.4% (active)	-42.7% (active)	-91.2% (active)		-82.9% (active)	-68.3% (active)
NC(=O)c1ccc(-c2ccc3ncnc(N4CCc5cc(F)c(Cl)cc54)c3c2)cn1	15.2%	48.5%	71.1%	73.5%	88.7%	101%	2.18% (active)	55.4%	74.6%	28%	95.9%	94.2%	37.7%	63.6%	89.7%	96.1%	-7.37% (active)	61.1%
COc1ccccc1NC(=O)c1ccc(NC(=O)CCl)s1	2.06% (active)	-37.4% (active)	-61% (active)	2.87% (active)	65.2%	-4.26% (active)	-63.9% (active)	18.3%	2.28% (active)	40.6%	0.365% (active)	-18.5% (active)	-35% (active)	-68.5% (active)	27.2%	25.8%	-29.6% (active)	-57.7% (active)
O=C(CSc1nnc(-c2ccc(-c3nc4ccc(Cl)cc4[nH]3)cc2)o1)Nc1ccc(Cl)cc1	0.703% (active)	8.59% (active)	-31.3% (active)	49.3%	19.1%	81.1%	51.2%	14.1%	11.4%	47.5%	8.45% (active)		19.1%	5.5% (active)	67%	18.8%		-9.75% (active)
O=CNc1cccc(-n2cnc3cc(-c4ccc(O)cc4)ccc32)c1	33.8%	24.3%	31.6%	68.7%	65.4%	28.4%	44.3%	24.4%	12.1%	37.5%	24.1%		35%	14.1%	43.5%	26.4%	19.5%	52.6%
